Results on twelve molecules are retold here after article PMC5540273 (PLoS ONE, 2017).

Common to all, as to details: concentration: 1 μM, replicates: in singlicate; n = 1
Assay [1] relates to T1, RSK1(Kin.Dom.2-C-terminal).
T1 construct: gene RPS6KA1

The test system of assay [2] is T2, RSK2(Kin.Dom.1-N-terminal).
T2 construct: gene RPS6KA3

Assay [3] has as its system T3, RSK2(Kin.Dom.2-C-terminal).
T3 construct: gene RPS6KA3

The subject of assay [4] is T4, RSK3(Kin.Dom.1-N-terminal).
T4 construct: gene RPS6KA2

In assay [5] the test system is T5, RSK3(Kin.Dom.2-C-terminal).
T5 construct: gene RPS6KA2

Assay [6] deals with T6, RSK4(Kin.Dom.1-N-terminal).
T6 construct: gene RPS6KA6

The test system of assay [7] is T7, RSK4(Kin.Dom.2-C-terminal).
T7 construct: gene RPS6KA6

The subject of assay [8] is S6K1.
Assay [9] concerns SBK1.
Assay [10] has as its system SGK2.
The test system of assay [11] is SGK3.
For assay [12], the system named is SGK.
Assay [13] concerns SIK2.
The subject of assay [14] is SIK.
Assay [15] relates to SLK.
Assay [16] relates to T8, SNARK.
T8 construct: gene NUAK2

The subject of assay [17] is SNRK.
In assay [18] the test system is SRC.
In assay [19] the test system is SRMS.
Assay [20] relates to SRPK1.
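Also: KINOMEscan kinase panel screen.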

For the molecule `CC(C)c1ccc(O)cc1Nc1ccnc2ccc(C(F)(F)F)cc12` [GW482059], the “%Inh” value in assay [1] is given as 0%; in assay [2], 0%; in assay [3] it was 10%; in [4], 0%; in assay [5], 7%; in assay [6], 0%. Moreover, the “%Inh” value is reported as 0% in [7]; 0% in assay [8]; 5% in assay [9]; 0% in assay [10]; 4% in assay [11]; 7% in [12]. Moreover, the “%Inh” value in [13] is 0%; in [14], 0%; in assay [15], 9%; in assay [16], 3%; in [17], 0%; in assay [18], 14%. The “%Inh” value in assay [19] was 0%; in [20] it was 35%.

Turning to `CCCCc1nn2ncccc2c1-c1ccnc(NC2CC2)n1` [GW684374], the “%Inh” value worked out at 28% in assay [1]; 26% in assay [2]; 0% in [3]; 0% in assay [4]; 0% in [5]; 0% in assay [6]. The “%Inh” value in assay [7] is given as 32%; in assay [8], 0%; in assay [9] it was 0%; in [10] it was 0%; in [11] it was 2%; in [12], 0%. For the same molecule, the “%Inh” value in [13] is given as 0%; in assay [14] it was 0%; in [15] it was 0%; in assay [16], 9%; in [17] it was 0%; in assay [18], 0%. Besides, the “%Inh” value was 0% in [19] and 12% in assay [20].

For the molecule `COc1cccc(NC(=O)Nc2ccc(C)c(-c3ccc(C(=O)Nc4ccncc4)cc3)c2)c1` [GSK1398474], the “%Inh” value in assay [1] turned out to be 0%; in assay [2], 0%; in assay [3], 0%; in assay [4], 7%; in [5], 19%; in assay [6], 0%. The “%Inh” value came to 22% in assay [7]; 18% in assay [8]; 8% in [9]; 0% in assay [10]; 11% in [11]; 0% in assay [12]. Moreover, the “%Inh” value is listed as 0% in [13]; 10% in [14]; 7% in assay [15]; 13% in assay [16]; 3% in [17]; 31% in [18]. Besides, the results for the “%Inh” value in assay [19] and in [20] were 0% and 31%, respectively.

Consider `CCn1c(-c2ccccc2)nc2cnccc21` [SB-733416], for which the “%Inh” value was found to be 0% in assay [1]; 1% in assay [2]; 23% in assay [3]; 28% in assay [4]; 0% in assay [5]; 8% in assay [6]. The “%Inh” value is on record as 0% in assay [7]; 22% in assay [8]; 9% in assay [9]; 9% in [10]; 0% in assay [11]; 9% in assay [12]. Moreover, the “%Inh” value in [13] came to 5%; in [14], 3%; in assay [15], 28%; in assay [16], 0%; in assay [17], 0%; in assay [18] it was 0%. For the same molecule, the “%Inh” value amounted to 0% in assay [19] and 11% in assay [20].

In the case of `c1ccc(-c2ccnc3[nH]ccc23)cc1` [SB-693578], the “%Inh” value in assay [1] is 0%; in assay [2] it was 30%; in assay [3] it was 27%; in assay [4], 0%; in assay [5], 0%; in [6], 29%. For the same molecule, the “%Inh” value in assay [7] stood at 17%; in assay [8], 26%; in assay [9], 17%; in assay [10], 4%; in assay [11] it was 10%; in [12], 18%. The “%Inh” value in assay [13] is 25%; in assay [14], 0%; in [15], 6%; in assay [16], 48%; in [17] it was 0%; in assay [18] it was 0%. The “%Inh” value in assay [19] and in [20] was 0% throughout.

`O=C1NC(=O)C(c2ccc(Cl)cc2)=C1Nc1cccc(Cl)c1` [SB-317651]: the “%Inh” value in assay [1] is listed as 0%; in assay [2] it was 23%; in assay [3] it was 0%; in assay [4], 18%; in assay [5] it was 23%; in assay [6], 0%. For the same molecule, the “%Inh” value was 13% in [7]; 36% in assay [8]; 0% in assay [9]; 6% in assay [10]; 0% in [11]; 0% in [12]. Further, the “%Inh” value in assay [13] was 0%; in [14], 0%; in [15], 14%; in assay [16], 0%; in assay [17] it was 0%; in assay [18], 2%. For the same molecule, the “%Inh” value in assay [19] and in assay [20] was 0% in each case.

`Cc1c(Cn2c3ccccc3n3c(=O)cc(N4CCOCC4)nc23)cccc1C(F)(F)F` [GSK2306394]: the “%Inh” value in assay [1] is recorded as 0%; in [2] it was 4%; in assay [3], 30%; in [4] it was 5%; in assay [5], 1%; in [6], 0%. The “%Inh” value in assay [7] was found to be 11%; in [8] it was 0%; in assay [9] it was 9%; in assay [10] it was 0%; in [11], 0%; in assay [12], 15%. Moreover, the “%Inh” value is 0% in [13]; 0% in assay [14]; 5% in assay [15]; 0% in assay [16]; 0% in assay [17]; 1% in [18]. The “%Inh” value in [19] turned out to be 0%; in [20] it was 41%.

`Cn1cnc2c(N)ncnc21` [SKF-97623]: the “%Inh” value is recorded as 100% in [1]; 0% in [2]; 0% in assay [3]; 0% in assay [4]; 8% in assay [5]; 0% in assay [6]. The “%Inh” value is on record as 2% in assay [7]; 0% in assay [8]; 0% in assay [9]; 0% in [10]; 0% in assay [11]; 0% in assay [12]. The “%Inh” value in assay [13] turned out to be 27%; in assay [14], 0%; in assay [15] it was 0%; in [16] it was 0%; in [17], 0%; in assay [18], 0%. In addition, the “%Inh” value in assay [19] and in [20] was 0% in each case.

In the case of `CC(C)c1cc(-c2ccc3c(N)n[nH]c3c2)nc(N)n1` [GSK2250882], the “%Inh” value is on record as 0% in assay [1]; 18% in [2]; 0% in assay [3]; 0% in assay [4]; 5% in [5]; 0% in assay [6]. Besides, the “%Inh” value worked out at 17% in assay [7]; 0% in [8]; 16% in assay [9]; 0% in assay [10]; 4% in [11]; 0% in assay [12]. Besides, the “%Inh” value came out at 0% in [13]; 0% in assay [14]; 14% in assay [15]; 0% in assay [16]; 0% in assay [17]; 0% in assay [18]. For the same molecule, the “%Inh” value is 8% in assay [19] and 60% in [20].

On to `O=C(Nc1n[nH]c2nc(-c3cccs3)c(Br)cc12)C1CC1` [SB-735297], for which the “%Inh” value in assay [1] was found to be 0%; in [2], 22%; in assay [3], 0%; in [4], 0%; in [5], 0%; in assay [6] it was 98.9%. The “%Inh” value in assay [7] is on record as 20%; in assay [8], 22%; in assay [9], 11%; in assay [10], 27%; in assay [11] it was 15%; in [12] it was 26%. Also, the “%Inh” value in [13] is 0%; in assay [14], 0%; in [15] it was 7%; in [16] it was 10%; in assay [17], 0%; in assay [18], 0%. In addition, the “%Inh” value is 5% in assay [19] and 22% in assay [20].

For `COc1cccc(CNC(=O)NC2CCN(c3ccnc(Nc4ccc(F)cc4)n3)C2)c1` (stereo not drawn) [GSK1379723], the “%Inh” value in assay [1] is on record as 0%; in [2], 9%; in assay [3], 28%; in [4] it was 0%; in assay [5], 0%; in assay [6], 0%. Moreover, the “%Inh” value in [7] was found to be 6%; in assay [8] it was 0%; in assay [9] it was 22%; in [10], 8%; in assay [11], 0%; in assay [12], 0%. Besides, the “%Inh” value is recorded as 14% in assay [13]; 0% in assay [14]; 15% in [15]; 0% in [16]; 0% in assay [17]; 0% in assay [18]. Also, the “%Inh” value in assay [19] came to 0%; in assay [20], 33%.

As for `Cc1nccc(-c2c(-c3ccc(F)cc3)ncn2CCCN2CCOCC2)n1.Cl` [SB-282975], the “%Inh” value in assay [1] was 5%; in assay [2], 29%; in assay [3], 44%; in [4], 9%; in assay [5], 0%; in [6], 22%. Moreover, the “%Inh” value is recorded as 6% in [7]; 9% in assay [8]; 29% in assay [9]; 27% in assay [10]; 39% in assay [11]; 27% in assay [12]. For the same molecule, the “%Inh” value in assay [13] was 0%; in assay [14], 27%; in [15] it was 32%; in assay [16] it was 42%; in assay [17], 2%; in assay [18], 26%. Further, the “%Inh” value in [19] worked out at 0%; in assay [20], 19%.
